# Measurements reported in PubChem BioAssay (NCATS).
# Inconclusive results are not listed. Values without a mark were called inactive. Activity calls are given as the source filed them. Calls come from the whole dose curve; as a rule, active = well fitted inhibition curve with a large enough effect; inconclusive = small, poorly fitted or top-dose-only effect; inactive = flat fitted curve, though single readings scatter.
# Biological target: Ubiquitin carboxyl-terminal hydrolase 1 (Homo sapiens) (UniProt O94782)
# Experiment: Inhibitors of USP1/UAF1: Pilot qHTS (AID 504865); note: nearly all actives have a fitted effect of over 35% in size;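 for activity change, negative = inhibition: rhodamine fluorescence freed from ubiquitin-rhodamine substrate followed over time; top concentration of the series differs between compounds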
# Conditions: purified USP1/UAF1, Ub-rhodamine cleavage fluorescence; series mostly up to 114 µM; activity change, negative = inhibition: at the top concentration
# Method in brief: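 Enzyme-free wells gave the negative control, while test wells held 1nM USP1/UAF1 preincubated with compound for 15 min at room temperature. Ub-Rho at 150nM final started the reaction, and fluorescence at 480/540 nm was recorded kinetically.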
# % is set by controls: 0 for no effect and ±100 for the full control effect; potency is the fitted concentration of half-maximal effect.
# Chain of Ubiquitin carboxyl-terminal hydrolase 1 (Homo sapiens) (O94782 whole entry, looked up): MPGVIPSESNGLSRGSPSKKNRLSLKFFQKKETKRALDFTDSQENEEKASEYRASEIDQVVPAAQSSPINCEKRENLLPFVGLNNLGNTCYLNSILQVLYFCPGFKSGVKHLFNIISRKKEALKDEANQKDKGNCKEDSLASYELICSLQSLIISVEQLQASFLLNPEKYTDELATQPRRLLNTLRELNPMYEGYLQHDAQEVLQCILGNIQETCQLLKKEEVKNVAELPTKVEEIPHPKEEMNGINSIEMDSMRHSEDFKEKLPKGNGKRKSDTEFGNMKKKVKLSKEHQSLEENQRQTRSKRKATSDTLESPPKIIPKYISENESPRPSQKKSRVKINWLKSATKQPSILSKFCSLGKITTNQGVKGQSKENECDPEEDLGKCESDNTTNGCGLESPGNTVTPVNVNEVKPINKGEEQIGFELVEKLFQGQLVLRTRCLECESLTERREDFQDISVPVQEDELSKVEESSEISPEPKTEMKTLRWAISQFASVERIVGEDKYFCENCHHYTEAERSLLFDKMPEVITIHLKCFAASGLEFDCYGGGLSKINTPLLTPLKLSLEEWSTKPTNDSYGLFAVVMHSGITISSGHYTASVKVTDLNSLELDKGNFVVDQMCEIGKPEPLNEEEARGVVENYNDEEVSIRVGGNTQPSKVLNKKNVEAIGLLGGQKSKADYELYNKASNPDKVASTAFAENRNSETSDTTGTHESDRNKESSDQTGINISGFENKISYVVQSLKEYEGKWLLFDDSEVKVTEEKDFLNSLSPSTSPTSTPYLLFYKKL
Structure (SMILES),"activity change, negative = inhibition",Potency
O=C1c2ccccc2C(=O)C1c1ccccc1,3.69% [at 54.9 µM],–
Cc1c(F)c(N2CCNC(C)C2)cc2c1c(=O)c(C(=O)O)cn2C1CC1 (stereo unspecified),-7.99%,–
COc1ccc(CN2CCN(C(c3ccc(F)cc3)c3ccc(F)cc3)CC2)c(OC)c1OC,-12.1%,–
CC(C)=CCC1C(=O)N(c2ccccc2)N(c2ccccc2)C1=O,-4.87% [at 54.9 µM],–
Nc1ccc(/C=C/c2ccc(N)cc2S(=O)(=O)O)c(S(=O)(=O)O)c1,-3.84%,–
COc1cccc(CCc2ccccc2OCC(CN(C)C)OC(=O)CCC(=O)O)c1 (stereo unspecified),-6.92%,–
C/C=C/c1ccc(OC)cc1,-4.18%,–
CC(C)COC(=O)c1ccc(N)cc1,-8.36%,–
CCCN1CCCC[C@H]1C(=O)Nc1c(C)cccc1C,-5.07%,–
COc1ccc(C2C(=O)c3ccccc3C2=O)cc1,-1.45%,–
CCCCCCCCCCCCCCCC[N+](C)(C)CC,–,17.8 µM (active)
c1ccc(OCc2ccc(CCCN3CCOCC3)cc2)cc1,-11.7%,–
CN1CCN(CCCN2c3ccccc3Sc3ccc(S(=O)(=O)N(C)C)cc32)CC1,-3.92% [at 54.9 µM],–
CCCCOc1ccc(C(=O)CCN2CCCCC2)cc1,–,inactive
COC(=O)[C@@H]1CC2=CC(=O)CC[C@]2(C)[C@@]23O[C@@H]2C[C@@]2(C)[C@@H](CC[C@@]24CCC(=O)O4)[C@H]13,2.18%,–
NCCc1ccn[nH]1,-6.93% [at 54.9 µM],–
Cc1c(C(C)C)c(=O)n(-c2ccccc2)n1C,-5.26%,–
Clc1ccc2c(c1)CCc1cccnc1C2=C1CCNCC1,-4.7%,–

Structure (SMILES),"activity change, negative = inhibition",Potency
CC(=O)N(O)CCCCCNC(=O)CCC(=O)N(O)CCCCCNC(=O)CCC(=O)N(O)CCCCCN,-2.85% [at 54.9 µM],–
CC(=O)N/N=C/c1ccc([N+](=O)[O-])o1,-14.4%,–
N[C@H](Cc1c[nH]c2ccccc12)C(=O)O,0.125%,–
Cc1c(C(N)=O)cc([N+](=O)[O-])cc1[N+](=O)[O-],-8.94%,–
CCOC(=O)c1cccc(N)c1,-1.64%,–
CN1CCN(C(c2ccccc2)c2ccccc2)CC1,9.97% [at 54.9 µM],–
CC(=O)OCC(=O)NCCCOc1cccc(CN2CCCCC2)c1,-9.65%,–
CC(C)N=C(N)/N=C(\N)Nc1ccc(Cl)cc1,1.38% [at 54.9 µM],–
Oc1ccc(Cl)c2cccnc12,–,inactive
C[C@@H]1C[C@H]2[C@@H]3CCC4=CC(=O)C=C[C@]4(C)[C@@]3(F)[C@@H](O)C[C@]2(C)[C@H]1C(=O)CO,-4.16%,–
CN1C(CCl)Nc2cc(Cl)c(S(N)(=O)=O)cc2S1(=O)=O (stereo unspecified),-8.1%,–
CCCC(=O)Nc1ccc(OCC(O)CNC(C)C)c(C(C)=O)c1 (stereo unspecified),-10.3%,–
O=C(COc1ccc(Cl)cc1)N1CCN(Cc2ccc3c(c2)OCO3)CC1,–,inactive
CCOC(=O)OC(C)OC1=C(C(=O)Nc2ccccn2)N(C)S(=O)(=O)c2ccccc21 (stereo unspecified),5.97%,–
CCN(CCCc1ccccc1)CCCc1ccccc1,10.5% [at 54.9 µM],–
c1ccc(CNCCNCc2ccccc2)cc1,3.39%,–
O=C(CCN1CCC(c2ccccc2)C1)c1ccc2c(c1)OCCO2 (stereo unspecified),-10.7%,–
CN1CCC(=C2c3ccccc3Sc3ccccc32)CC1,–,39.8 µM (active)
